From PubChem BioAssay
Sampled rows, rich in hits. Any-hit rate of the full collection: about 8.8%.
HT1080-NT tox: kills 2HG-producing HT-1080-NT fibrosarcoma cells; Potency, µM (doses to about 46.1 µM), for the others: at the top dose activity, negative = less viability, hits mostly cytotoxic; HT-1080-NT fibrosarcoma viability, CellTiter-Glo ATP luminescence, 48 h; AID 686970; 360,000 compounds, 1.6% hits;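 note: NT is the 2HG producing partner of a matched IDH1 knockdown line; potency is the fitted concentration of half-maximal effect; 0% = DMSO-treated cells and -100% = media-only wells without cells; nearly all actives have a fitted effect of over 55% in size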
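A 48-hour cytotoxicity screen used HT-1080-NT cells plated 2 hours before compound delivery. ATP-based CellTiter-Glo luminescence measured viability, normalized to DMSO and no-cell controls.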
HT1080 IDH1KD tx: toxicity to HT-1080 IDH1 knockdown cells (counter line); HT-1080 IDH1 knockdown viability, ATP luminescence, 48 h; Potency, µM (top dose mostly 46.1 µM), without a hit: at the highest dose activity, negative = toxicity, hits mostly cytotoxic; 360,000 compounds, 2% hits;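 note: potency is the fitted concentration of half-maximal effect; 0% = DMSO wells and -100% = cell-free medium wells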
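Using the IDH1-knockdown HT-1080 line run in the same batch and compound series as the NT line, viability after 48 h at 37 °C was determined by CellTiter-Glo luminescence and expressed as % activity.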
IL-1B inflam inh: inhibitors of inflammasome signaling (IL-1 beta secretion); THP-1 LPS/ATP IL-1B secretion, AlphaLISA, 16 h; active compounds read low; activity change, % at 57.5 µM; 360,000 compounds, 4.7% hits; in the data active = activity change below about -50%; inconclusive = mostly about -30% to -49%
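THP-1 cells pretreated 1 hr with compounds (up to 57.5 uM final), then stimulated with LPS (250 ng/mL final) plus ATP (1.25 mM final); secreted IL-1B measured by AlphaLISA after 16 hr, decreased signal indicating inhibition.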
KB-V1 cytotox: kills drug-selected multidrug resistant KB-V1 cells; AID 1347076; KB-V1 MDR cells viability, CellTiter-Glo, 72 h; Potency, µM (top dose mostly 46.1 µM), usual class: cytotoxic; 400,000 compounds, 3.4% hits; note: potency is the fitted concentration of half-maximal effect; nearly all actives have a fitted effect of over 60% in size
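KB-V1 cells (P-gp-expressing MDR subline of KB-3-1) in phenol-red-free DMEM with 10% FBS were exposed to library compounds over a concentration series for 72 h at 37 degrees C. Viability read by CellTiter-Glo luminescence; concentration-effect curves fitted after normalization.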
KB-3-1 cytotox: kills parental KB-3-1 adenocarcinoma cells. 400,000 compounds, 1.4% hits. KB-3-1 viability, CellTiter-Glo ATP luminescence, 72 h. Potency, µM (top dose mostly 46.1 µM), most hits filed as cytotoxic; note: potency is the fitted concentration of half-maximal effect; nearly all actives have a fitted effect of over 60% in size
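Luminescent ATP read-out (CellTiter-Glo) measures survival of drug-naive KB-3-1 cells after 72 h compound exposure at 37 °C. Titration series was screened from lowest to highest concentration, with DMSO vehicle plates as background controls.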
The depositor's hits bear a star; i = inactive; ? = inconclusive; · = no result shown; [ ] = remark or other dose. Unless noted, calls come from the whole dose curve; as a rule, active = well fitted curve in the direction sought with a large enough effect; inconclusive = small, poorly fitted or top-dose-only effect, or another doubt; inactive = no such curve, though single readings can be large; an effect the other way counts as inactive or inconclusive. Unless noted, % is set by controls: 0 for no effect and ±100 for the full control effect.

SMILES | HT1080-NT tox | HT1080 IDH1KD tx | IL-1B inflam inh | KB-V1 cytotox | KB-3-1 cytotox
C=CCn1c(SCC(N)=O)nnc1-c1cccc(Br)c1 | 12% | 5% | -2 | i | i
CCN(c1ccccc1)S(=O)(=O)c1ccc(Cl)nc1 | 24% | 10% | 0 | i | i
Clc1ccc2c(c1)-c1ccccc1C1=NCCN12 | ? | 18µM* | -103* | 8.2µM* | 10µM*
CCOc1nc(-c2ccccc2)ccc1-c1noc(COC)n1 | -6% | -26% | -2 | 23µM* | i
CN(C)c1ccc(CN2CCCCCC2)cc1 | -7% | -1% | 4 | i | i
O=c1c2c3c(sc2nc(NCCO)n1CCc1ccccc1)CCCCC3 | -28% | ? | -12 | ? | ?
COc1ccc(Br)cc1CN1CCCC(C(=O)N2CCCCC2)C1 (stereo unspecified) | -3% | -20% | -3 | i | i
CCN(CC)C(=O)c1ccc(S(=O)(=O)N2CCC(c3nc4ccccc4s3)CC2)cc1 | ? | -16%[9.24 µM] | ? | 7.3µM* | 21µM*
CCCOc1ccc(C(=O)Nc2ccc(CN3CCOCC3)cc2)cc1 | -10% | -5% | -21 | i | i
CC1(C(=O)NS(=O)(=O)C2CC2)CCCN(C(=O)c2c(F)cccc2F)C1 (stereo unspecified) | 12% | 7% | -12 | i | i
Fc1ccc(NC(=S)Nc2ccccc2OC(F)F)cc1Cl | ? | ? | ? | 16µM* | ?
COc1ccc(CCN2C(=O)c3cccc4cccc(c34)C2=O)cc1OC | 12% | 2% | 6 | i | i
CN(C)c1ccc(N=Cc2ccnc3ccccc23)cc1 | · | · | · | i | i
CCOC(=O)C1=C(N)Oc2cc(O)ccc2C1c1cccc([N+](=O)[O-])c1 (stereo unspecified) | 7.3µM* | 5.8µM* | -97* | ? | ?
Cc1cc(C)cc(NS(=O)(=O)c2ccc(NC(=S)NC(=O)c3ccc(Br)o3)cc2)c1 | ? | ? | -8 | 18µM* | ?
O=C(C#Cc1ccccc1)Nc1ccc(F)cc1 | 16µM* | 18µM* | -97* | i | ?
Cc1cccc(N=C2Sc3nc4c(C)c(C)ccc4cc3CN2CCN2CCOCC2)c1 | ? | ? | -59* | i | i
O=C(Nc1ccc(C(=O)O)cc1)/C(=C\c1ccc([N+](=O)[O-])cc1)NC(=O)c1ccco1 | 9% | 3% | -5 | i | i
Cc1ccc(-c2noc(CCCC(=O)NC3CCCCC3)n2)cc1 | -14% | -11% | 12 | 16µM* | ?
CCn1nc(C)c(CCN(C)C(=O)Nc2cc(OC)c(OC)c(OC)c2)c1C | · | · | · | i | i
COc1ccc(-c2noc(CCCC(=O)NCC3CCCO3)n2)cc1 (stereo unspecified) | -9% | -12% | 12 | i | i
CCN(CC)S(=O)(=O)c1ccc(Cl)c(C(=O)Nc2nncs2)c1 | -5% | -2%[9.24 µM] | 23 | i | i
CCN(CC)C(=O)Cn1c(SCC(=O)Nc2ccc(C)c(C)c2)nc2ccccc21 | · | · | · | i | i
Cc1ccc(NC(=O)/C=C/c2ccc3c(c2)OCO3)nc1 | ? | -28% | 0 | i | 7.3µM*
CC(CC(=O)Nc1ccc2c(c1)OCCO2)c1ccccc1 (stereo unspecified) | 2% | -2% | 7 | i | i
SMILES | HT1080-NT tox | HT1080 IDH1KD tx | IL-1B inflam inh | KB-V1 cytotox | KB-3-1 cytotox
O=C(N/N=C\c1ccc([N+](=O)[O-])s1)c1cncc(Br)c1 | ? | 6.5µM* | -58* | i | 5.8µM*
Cc1ccc(S(=O)(=O)N2CCOCC2)cc1NC(=O)COc1ccccc1Cc1ccccc1 | -13% | -11% | ? | i | i
CCOCCOC(=O)C1=C(C)Nc2ccc(C)cc2S1 | -17% | -3% | 11 | 13µM* | i
COc1cc(CNC(C)C23CC4CC(CC(C4)C2)C3)cc(OC)c1OC (stereo unspecified) | -17% | -9% | -20 | i | i
Cc1onc(-c2ccccc2)c1C(=O)N/N=C/c1c[nH]c2ccccc12 | -6% | -29% | -72* | ? | i
CC[n+]1c(/C=C/N(C)c2ccccc2)n(-c2ccccc2)c2ccc(-c3nc4ccccc4s3)cc21 | ? | 5.8µM* | -102* | i | 5.8µM*
